The structures appear in SMILES notation. In all, about 59,000 compounds went through this assay and about 60 (0.1%) were called active. How the calls were made is not given here. Only a selection was taken, and actives are over-represented in it overall.

This experiment can be described thus: qHTS Assay for Spectroscopic Profiling in A488 Spectral Region. The note with it: compound autofluorescence; max dye equivalency: Compound Type: qHTS ECL - SigmaAldrich, stronger effect = higher value unless noted; outcome: dye equivalency, Compound Type: qHTS ECL - MLSMR unless noted. An excerpt: NIH Molecular Libraries Screening Centers Network [MLSCN]
NIH Chemical Genomics Center [NCGC]
Occasionally, the artifactual effect may originate from the compounds own spectral or other biophysical properties which generally tend to track its assay concentration. Pre-screening/profiling the library with respect to the compounds spectral properties should help one exclude false positives early on. While the most informative fluorescent profiling data set is obtained by performing a full excitation and emission scan of each well by using a monochromator-based plate reader, such an approach is practical only on a very limited scale as scanning each well requires long time. An alternative approach, applied here, is to perform plate reader scans using selected excitation and emission wavelength pairs to generate a multidimensional relational database that correlates compound concentration and the respective relative fluorescence intensity at a given wavelength set. A standard curve of Alexa 488 (A488) present on each plate as six-point concentration series, was used to compute a normalized fluorescence response, termed dye-equivalent concentration, for each compound at each concentration.
NCGC Assay Protocol Summary:
100 mM Tris buffer, pH 8.0
The wells in columns 1 through 4 of a Kalypsys polypropylene 1536-well compound plate were filled with standard solutions of fluorophore corresponding to the spectral region of interest. Solutions of A488 were placed in the following wells: Y1, Z1: 3 mM, Y2, Z2: 300 uM, Y3, Z3: 30 uM, Y4, Z4: zero (DMSO), AA1, AB1: 3 uM, AA2, AB2: 900 nM, AA3, AB3: 300 nM, AA4, AB4: zero (DMSO).
Six uL of buffer were dispensed to 1536-well Greiner black plates. Compounds and dye standards (23 nL) were transferred via Kalypsys PinTool. The plates were incubated for 15 min at room temperature, and then read on ViewLux (Perkin-Elmer) High-throughput CCD imager using 480 nm and 540 nm excitation and emission filter set.
Keywords: NIH Roadmap, MLSCN, MLI, MLSMR, qHTS, NCGC, A488, A-488, Fluorescent Profiling.
`O=C(O)C1CCCCC1C(=O)Nc1ccc(Cl)cc1` (stereo unspecified): the outcome was “inactive [dye equivalency, Compound Type: qHTS ECL - DPISMR]”.
For the molecule `FC(F)(F)c1cccc(Nc2ncnc3ccccc23)c1`, the outcome was “inactive [dye equivalency, Compound Type: qHTS ECL - DPISMR]”.
Consider `COc1ccc(-c2nc3cnc(N(C)C)nc3n(Cc3cccs3)c2=O)cc1`, for which the outcome is “inactive [dye equivalency, Compound Type: qHTS ECL - Pharmacopeia]”.
For `Clc1ccccc1-c1cc(NCCN2CCOCC2)ncn1`, the outcome was “inactive [dye equivalency, Compound Type: qHTS ECL - Pharmacopeia]”.
Regarding `CCn1ccnc1C[C@@H]1COc2ccccc2O1`, the outcome is “inactive [dye equivalency, Compound Type: qHTS ECL - SigmaAldrich]”.
As to `Cc1cnc(CNc2cc(-c3c(C)noc3C)ncn2)cn1`, the outcome was “inactive [dye equivalency, Compound Type: qHTS ECL - Pharmacopeia]”.
Under `C=CCn1c(SCn2nnc3ccccc3c2=O)nnc1-c1ccc(Cl)cc1` stands “inactive [dye equivalency, Compound Type: qHTS ECL - DPISMR]”.
Take `COCCn1c(=O)c(CCc2ccccc2)nc2cnc(N3CCNCC3)nc21`: the outcome was “inactive [dye equivalency, Compound Type: qHTS ECL - Pharmacopeia]”.
For `CCOc1cc(S(=O)(=O)NC2CC(C)(C)NC(C)(C)C2)ccc1F` the value was “inactive [dye equivalency, Compound Type: qHTS ECL - DPISMR]”; for `COC(=O)C(C)N(C#N)c1nc(C)nc(C)n1` (stereo unspecified), “inactive [dye equivalency, Compound Type: qHTS ECL - DPISMR]”.
Consider `CCCC1C(c2ccccc2)C(C#N)(C#N)C2(C#N)CC1(N)NC2=O` (stereo unspecified), for which the outcome is “inactive [dye equivalency, Compound Type: qHTS ECL - DPISMR]”.
For `COc1ccc2oc(C)c(NC(C)=O)c2c1`, the outcome was inactive.
On to `CNC(=O)n1ccc(C(=O)N2CCCCC2)n1`, for which the outcome is “inactive [dye equivalency, Compound Type: qHTS ECL - DPISMR]”.
For `COc1ccc(-c2nc3cnc(OC)nc3n(Cc3ccc(F)cc3)c2=O)cc1`, the outcome is “inactive [dye equivalency, Compound Type: qHTS ECL - Pharmacopeia]”.
For `CC1(c2ccccc2Cl)NC(=O)N(CC(=O)NC(=O)NCc2ccco2)C1=O` (stereo unspecified), the result was inactive.
For the molecule `CN1CCN(C(=O)C2C3C=CC(C3)C2C(=O)O)CC1` (stereo unspecified), the result was inactive.
`CCOC(=O)C1CCN(Cc2coc3ccc(Cl)cc3c2=O)CC1`: the outcome is “inactive [dye equivalency, Compound Type: qHTS ECL - DPISMR]”.
Under `Cn1cc(-c2nc3cnc(N4CCNCC4)nc3n(CCc3ccccc3)c2=O)c2ccccc21` stands “inactive [dye equivalency, Compound Type: qHTS ECL - Pharmacopeia]”; under `CC(C)NC(=O)N1CC[C@@]2(CCCN(C(=O)c3ccco3)C2)C1`, “inactive [dye equivalency, Compound Type: qHTS ECL - Pharmacopeia]”.
For `CC(c1ccco1)N(C(=O)c1ccc(S(=O)(=O)N2CCCCC2)cc1)c1ccccn1` (stereo unspecified) the value was “inactive”; for `Oc1c(C(c2ccccn2)N2CCOCC2)ccc2cccnc12` (stereo unspecified), “inactive”; for `CCOC(=O)CSc1nnc(-c2ccncc2)o1`, “inactive [dye equivalency, Compound Type: qHTS ECL - DPISMR]”.
As to `CCC(C)(C)NC(=O)C(c1cccn1C)N(Cc1ccc(C)cc1)C(=O)Cn1nnc2ccccc21` (stereo unspecified), the outcome was inactive.
For `COc1cccc(Cn2c(=O)c(CCc3ccccc3)nc3cnc(N(C)C)nc32)c1`, the outcome was “inactive [dye equivalency, Compound Type: qHTS ECL - Pharmacopeia]”.
For `O=C(N1CCOCC1)N1CCOCC1`, the result was inactive.
As for `c1cncc(-c2nc(N3CCNCC3)c3ccccc3n2)c1`, the outcome is “inactive [dye equivalency, Compound Type: qHTS ECL - Pharmacopeia]”.
Regarding `Cc1nc2cnc(Oc3cccc(Cl)c3)nc2n(C2CC2)c1=O`, the outcome was “inactive [dye equivalency, Compound Type: qHTS ECL - Pharmacopeia]”.
For `CC(C)C1N=C2c3ccccc3N=C(SCC(=O)c3ccc(O)c(O)c3)N2C1=O` (stereo unspecified) the value was “inactive [dye equivalency, Compound Type: qHTS ECL - DPISMR]”; for `CCc1nnc(NC(=O)CSc2nnc(COc3ccc(C#N)cc3)n2-c2ccccc2)s1`, “inactive”.
Consider `CN1CCN(S(=O)(=O)c2ccc3[nH]cc(C(=O)O)c(=O)c3c2)CC1`, for which the outcome is “inactive [dye equivalency, Compound Type: qHTS ECL - DPISMR]”.
For the molecule `CN1CCc2[nH]nc(-c3n[nH]c4c3CN(C)CC4)c2C1`, the outcome is “inactive [dye equivalency, Compound Type: qHTS ECL - NCI]”.
Under `O=C(Nc1ccccc1)N(Cc1cccnc1)Cc1ccco1` stands “inactive [dye equivalency, Compound Type: qHTS ECL - DPISMR]”.
For `CC(Sc1sc(=S)sc1SC(C)C(=O)O)C(=O)O` (stereo unspecified), the outcome was inactive.
For the molecule `c1ccc(-c2cn3cccnc3n2)cc1`, the result was inactive.
As to `O=C1c2ccccc2C(=O)N1c1ccccc1S(=O)C(F)(F)F` (stereo unspecified), the outcome is “inactive [dye equivalency, Compound Type: qHTS ECL - DPISMR]”.
As for `Oc1c(Br)cc(CN(Cc2cc(Br)c(O)c(Br)c2)C2CCCCC2)cc1Br`, the outcome is “inactive [dye equivalency, Compound Type: qHTS ECL - NCI]”.
As to `Cc1nnc(C)n1/N=C/c1ccc(C(C)C)cc1`, the result was inactive.
In the case of `CCC(=O)Nc1cccc(NC(=O)CSc2nnc(-c3ccc(NS(C)(=O)=O)cc3)n2C)c1`, the result was inactive.
Take `COCCn1c(=O)c(-c2cccs2)nc2cnc(N3CCN(C)CC3)nc21`: the outcome is “inactive [dye equivalency, Compound Type: qHTS ECL - Pharmacopeia]”.
For the molecule `Cn1c(CC(=O)Nc2ccccc2)nnc1SCC(=O)c1ccccc1`, the outcome is “inactive [dye equivalency, Compound Type: qHTS ECL - DPISMR]”.
Regarding `CN(C)c1ccc(-c2nc(NCCN3CCOCC3)c3ccccc3n2)cc1`, the outcome is “inactive [dye equivalency, Compound Type: qHTS ECL - Pharmacopeia]”.

These data come from PubChem BioAssay AID591 (National Center for Advancing Translational Sciences (NCATS), 2007).
